L3MBTL1 block – L3MBTL1 (human) inhibition | 230,000 compounds, 0.66% hits | Potency, µM (titrated, usually from 57.1 µM), for inactives: top-dose activity, negative = inhibition, hits mostly inhibitors | AlphaScreen L3MBTL1–H3K9me1 peptide binding; also: % is scaled to controls: 0 for no effect and ±100 for the full control effect; nearly all actives have a fitted effect of over 60% in size
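First, the protein-peptide complex forms for 30 min at room temperature (L3MBTL1 50 nM, biotinylated H3K9me1 peptide 75 nM). Next, compounds are pin-transferred and incubated 30 min. Finally, AlphaScreen beads are added and read after 30 min.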
G9a inh – G9a (human) methyltransferase inhibition; G9a H3K9 monomethylation, AlphaScreen, 2 h; 350,000 compounds, 8.8% hits; Q96KQ7; Potency, µM (series often up to 102 µM), without a hit: top-dose activity, negative = inhibition, usual class: inhibitors; also: % is scaled to controls: 0 for no effect and ±100 for the full control effect; nearly all actives have a fitted effect of over 75% in size
Target sequence (Q96KQ7 913-1193 limits assumed): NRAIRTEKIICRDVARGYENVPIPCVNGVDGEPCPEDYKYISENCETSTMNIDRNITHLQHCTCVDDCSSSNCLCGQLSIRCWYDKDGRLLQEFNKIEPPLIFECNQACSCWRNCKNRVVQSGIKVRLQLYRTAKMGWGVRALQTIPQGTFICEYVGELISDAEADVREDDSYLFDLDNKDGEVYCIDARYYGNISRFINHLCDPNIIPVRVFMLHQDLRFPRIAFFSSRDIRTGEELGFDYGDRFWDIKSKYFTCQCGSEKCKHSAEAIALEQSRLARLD
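Methyltransferase reactions run at room temperature for 2 h (20 nM enzyme, 500 nM biotin-H3K9 peptide, 20 uM SAM) after a 15 min compound preincubation; product detected by AlphaScreen beads and anti-H3K9me1 antibody.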
BAZ2B block – BAZ2B (human) inhibition; Q9UIF8; AlphaScreen BAZ2B-H3K14Ac peptide displacement; Potency, µM (doses to about 114 µM), inactives show at the highest dose activity change, negative = inhibition, usual class: inhibitors; 360,000 compounds, 4.4% hits; AID 504333; also: % is scaled to controls: 0 for no effect and ±100 for the full control effect; nearly all actives have a fitted effect of over 60% in size
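Inhibition is scored as reduced AlphaScreen emission. The BAZ2B/b-H3(5-23)K14Ac complex (50 nM each) in PBS pH 7.4, 0.01% Tween-20 meets compound (up to 110 uM) for 30 min at RT before bead addition.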
JMJD2A Tudor – blocks the human JMJD2A Tudor domain; AID 504339; Potency, µM (series often up to 114 µM), without a hit: at the highest dose activity change, negative = inhibition, most hits filed as inhibitors; AlphaScreen JMJD2A-Tudor / H3K4me3 peptide binding; 390,000 compounds, 4.4% hits; O75164; also: % is scaled to controls: 0 for no effect and ±100 for the full control effect; nearly all actives have a fitted effect of over 50% in size
HP1b chromo inh – blocks HP1-beta chromodomain binding to methylated histone tails. P83916. AlphaScreen HP1-beta / biotin-H3K9me3 peptide binding. Potency, µM (series often up to 114 µM), for inactives: top-dose activity change, negative = inhibition, most hits filed as inhibitors. 390,000 compounds, 0.56% hits; also: nearly all actives have a fitted effect of over 70% in size
Target sequence (P83916 whole entry, looked up): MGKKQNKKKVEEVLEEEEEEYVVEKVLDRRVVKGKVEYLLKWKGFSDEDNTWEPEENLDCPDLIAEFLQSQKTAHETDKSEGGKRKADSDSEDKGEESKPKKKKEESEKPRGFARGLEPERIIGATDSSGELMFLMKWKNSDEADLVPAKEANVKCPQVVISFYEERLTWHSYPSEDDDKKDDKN
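HP1-beta protein (50 nM final) preincubated 30 min at room temperature with biotinylated H3(1-18)K9me3 peptide (50 nM) in PBS pH 7.4, 0.01% Tween-20, then compound added for 30 min. AlphaScreen streptavidin donor/nickel chelate acceptor beads (10 ug/mL final), 30 min dark, luminescence read.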
Sfp inh – inhibitors of Bacillus subtilis Sfp phosphopantetheinyl transferase; Biochemical Sfp PPTase activity, qHTS; Potency, µM, without a hit: largest response in the series, negative = inhibition, hits mostly inhibitors; 310,000 compounds, 3.5% hits; AID 1490;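 also: the enzyme is Sfp with the accession as filed and its product quenches rhodamine fluorescence; 0% = enzyme reaction without inhibitor and -100% = no enzyme wells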
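Fluorescence-quenching assay: 15 nM Sfp-PPTase preincubated 15 min at room temperature with compound, then 5 uM rhodamine-CoA and 12.5 uM BHQ-2-labelled YbbR peptide added. Fluorescence (ex 525/em 598 nm) read at start and after 30 min; difference gives rate.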
* hit, by the source's call; ! = not confirmed by another sample; [ ] = another dose, or the depositor's remark. Most compounds without a hit are left out; they make up all but 12% or so of the library. Calls follow the shape of the dose curve; as a rule, active = well fitted curve in the direction sought with a large enough effect; inconclusive = small, poorly fitted or top-dose-only effect, or another doubt; inactive = no such curve, though single readings can be large; an effect the other way counts as inactive or inconclusive. Potency is read from the fitted curve at half-maximal effect.

How did Cc1ccc(-n2cnc3cc(C(=O)NC4CCCCCC4)ccc32)cc1Cl do in these assays?
G9a inh: -26%[59 µM]; BAZ2B block: -11%; JMJD2A Tudor: inconclusive; HP1b chromo inh: 24%

What do the screens show for `O=C(Cn1cnc([N+](=O)[O-])n1)N/N=C/c1cccc(Cl)c1`?
G9a inh: 19%[59 µM]; BAZ2B block: -14%; JMJD2A Tudor: -16%; HP1b chromo inh: 38%; Sfp inh: 7%

What do the screens show for `CC(=O)O[C@@]12CO[C@@H]1C[C@H](O)[C@@]1(C)C(=O)[C@H](O)C3=C(C)[C@@H](OC(=O)[C@H](O)[C@@H](NC(=O)OC(C)(C)C)c4ccccc4)C[C@](O)([C@@H](OC(=O)c4ccccc4)[C@H]21)C3(C)C`?
G9a inh: 17%[59 µM]; BAZ2B block: -15%; Sfp inh: 8.9µM*

How did Cc1ccc(S(=O)(=O)NCC(=O)N(c2ccccc2)C(C(=O)NCc2ccccc2)c2ccco2)cc1 (stereo not given) do in these assays?
L3MBTL1 block: -14%; G9a inh: -5%[59 µM]; BAZ2B block: 0%; JMJD2A Tudor: -30%; HP1b chromo inh: -2%; Sfp inh: 79µM*

Results for COc1ccc(NC(=O)CCS(=O)(=O)c2nc(-c3cccs3)cc(C(F)(F)F)n2)cc1OC ?
G9a inh: -46%[59 µM]; BAZ2B block: -2%; JMJD2A Tudor: -6%; HP1b chromo inh: 42%

Results for O=S(=O)(N/N=C/c1ccc(N2CCOCC2)cc1)c1ccccc1 ?
L3MBTL1 block: -26%; G9a inh: 45µM*; BAZ2B block: 5%; JMJD2A Tudor: -21%; HP1b chromo inh: 4%; Sfp inh: 15%

How did COCCNC(=S)NNc1cccc(C(=O)O)c1 do in these assays?
G9a inh: 10µM*; JMJD2A Tudor: 10µM*; HP1b chromo inh: inconclusive; Sfp inh: 7.1µM*

What do the screens show for `COc1ccccc1CN1CCC2(CC1)CCN(C(C)=O)CC2`?
G9a inh: 10%[12.7 µM]; Sfp inh: 17%

What do the screens show for `O=c1c2ccccc2oc2nc(-c3ccco3)n(Cc3ccccc3)c(=O)c12`?
L3MBTL1 block: 4%; G9a inh: inconclusive; BAZ2B block: 56µM*; JMJD2A Tudor: -14%; HP1b chromo inh: 20%; Sfp inh: 6%

What do the screens show for `CCN1CCN(C(=S)Nc2cccc([N+](=O)[O-])c2)CC1`?
L3MBTL1 block: -1%; G9a inh: 71µM*; BAZ2B block: -7%; JMJD2A Tudor: -16%; HP1b chromo inh: 5%; Sfp inh: -22%

What do the screens show for `COc1ccc(/C=C2\CN(Cc3ccccc3)C/C(=C\c3ccc(OC)cc3OC)C2=O)c(OC)c1`?
L3MBTL1 block: -26%; G9a inh: 14µM*; BAZ2B block: 25µM*; JMJD2A Tudor: inconclusive; HP1b chromo inh: inconclusive; Sfp inh: inconclusive

How did O=S(=O)(Nc1ccc(F)cc1F)c1ccc(Br)s1 do in these assays?
G9a inh: -31%[59 µM]; BAZ2B block: 0%; JMJD2A Tudor: -15%; HP1b chromo inh: 20%

How did CCC(CC)N1CCN(CC2CC=CCC2)CC1 (stereo not given) do in these assays?
L3MBTL1 block: -1%; G9a inh: 10µM*; JMJD2A Tudor: 1.8µM*; HP1b chromo inh: inconclusive; Sfp inh: inconclusive

How did COc1ccccc1N1CCN(S(=O)(=O)c2cc3c(cc2C)NC(=O)CO3)CC1 do in these assays?
L3MBTL1 block: 1%; G9a inh: 79µM*; BAZ2B block: -29%; JMJD2A Tudor: -31%; HP1b chromo inh: 18%; Sfp inh: 4%

Results for CCN(CC)C(=O)c1ccc2c(c1)N(Cc1ccccc1F)C(=O)c1ccccc1S2=O (stereo not given) ?
G9a inh: 4%[59 µM]; BAZ2B block: -15%; JMJD2A Tudor: -5%; HP1b chromo inh: 40%

What do the screens show for `CC(C)c1nnc(NC(=O)c2cnccn2)s1`?
L3MBTL1 block: 25%; G9a inh: inconclusive; BAZ2B block: 40µM*; JMJD2A Tudor: 1.1µM*; HP1b chromo inh: 9%; Sfp inh: -72%

How did Cn1c(SCC(=O)N2CCN(c3ccccc3)CC2)nnc1-c1ccccc1 do in these assays?
L3MBTL1 block: 0%; G9a inh: 50µM*; BAZ2B block: -20%; JMJD2A Tudor: -8%; HP1b chromo inh: 21%; Sfp inh: 20%

Results for O=C(COC(=O)/C=C/c1cccs1)Nc1nc(-c2ccccc2)cs1 ?
L3MBTL1 block: 5%; G9a inh: 1.1µM*; BAZ2B block: 5%; JMJD2A Tudor: -9%; HP1b chromo inh: 58%; Sfp inh: 5%

Results for Cn1c(=O)c2sccc2n2c(CCCC(=O)NC3CCCCC3)nnc12 ?
G9a inh: -28%[59 µM]; BAZ2B block: inconclusive; JMJD2A Tudor: -15%; HP1b chromo inh: 29%

Results for CCCCN(C(=O)CSc1nnc(-c2ccc(OC)cc2)n1CC)c1c(N)n(Cc2ccccc2)c(=O)[nH]c1=O ?
L3MBTL1 block: 2%; G9a inh: 5%[59 µM]; BAZ2B block: 8%; JMJD2A Tudor: -14%; HP1b chromo inh: 14%; Sfp inh: 16%

How did CCC1C(C#N)=C(SCC(N)=O)NC2=C1C(=O)CC(C)(C)C2 (stereo not given) do in these assays?
L3MBTL1 block: 3%; G9a inh: 40µM*; BAZ2B block: 1%; JMJD2A Tudor: 71µM*; HP1b chromo inh: -6%; Sfp inh: 8%

Results for Cc1nn(-c2ccccc2)c(C)c1/C=C/C(=O)OCC(=O)Nc1ncc(Cl)cc1Cl ?
L3MBTL1 block: -20%; G9a inh: inconclusive; BAZ2B block: -42%; JMJD2A Tudor: inconclusive; HP1b chromo inh: -11%; Sfp inh: -10%

What do the screens show for `O=C(CNc1ccccc1)N/N=C/c1c(O)ccc2ccccc12`?
G9a inh: -13%; BAZ2B block: -1%; JMJD2A Tudor: -15%; HP1b chromo inh: 24%; Sfp inh: 3%

How did COc1ccccc1NC(=O)c1csc2c1CCC(C)C2 (stereo not given) do in these assays?
L3MBTL1 block: -24%; G9a inh: inconclusive; BAZ2B block: -26%; JMJD2A Tudor: 87%; HP1b chromo inh: 129%; Sfp inh: inconclusive

What do the screens show for `COC(=O)c1ccccc1NCCO`?
G9a inh: 2%[12.7 µM]; BAZ2B block: -9%; JMJD2A Tudor: -9%; HP1b chromo inh: 22%; Sfp inh: 11%

Results for C=CCN(C(=O)Cc1cccs1)c1nc(-c2ccc(S(C)(=O)=O)cc2)cs1 ?
G9a inh: 71µM*; BAZ2B block: -17%; JMJD2A Tudor: -30%; HP1b chromo inh: -4%; Sfp inh: -4%

Results for Cc1ccc(Cn2c(CO)cnc2SCC(=O)Nc2ccc(C)c(Cl)c2)cc1 ?
G9a inh: inconclusive; BAZ2B block: inconclusive; JMJD2A Tudor: -20%; HP1b chromo inh: -22%[57 µM]

What do the screens show for `CCOc1cc2[nH]c(=S)n(C(C)C)c(=O)c2cc1OCC`?
G9a inh: 3%; BAZ2B block: 17%; JMJD2A Tudor: -4%; HP1b chromo inh: 49%; Sfp inh: 1%

Bioassay records: PubChem BioAssay, National Center for Advancing Translational Sciences (NCATS)
